# Assay results as given in a collection of fitness landscapes (doi:10.1038/s41467-024-54723-y).
# Whole data set: some 18,000 sequences, median “TetR repression strength (sort-seq, GFP reporter)” near 0.23, cut for the highest 2% near 0.68. For the sample, the highest values were picked, then their nearest neighbours and some sequences at random.
# Molecular target: TetR (class B, Tn10) (UniProt P04483)
# Test: TetR repression strength (sort-seq, GFP reporter) (relative to tetO2 = 1); higher = stronger repression
# Details: E. coli
# Method in brief: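 Three independent transformations of E. coli SIG10-MAX were made with a low-copy plasmid library randomizing eight operator positions between a constitutive promoter and sfGFP, with constitutive TetR. Following 5 h at 37 °C in LB plus 50 µg/mL chloramphenicol, 10^6 cells went through FACS into 13 fluorescence bins, and each bin was sequenced by Illumina. Repression strength was defined as the top bin index plus one minus the read-weighted mean bin, divided by the unaltered operator's value. Averages included only members reaching ≥30 reads in all replicates with a CV ≤0.5.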
# TetR (class B, Tn10), sequence (P04483 whole entry): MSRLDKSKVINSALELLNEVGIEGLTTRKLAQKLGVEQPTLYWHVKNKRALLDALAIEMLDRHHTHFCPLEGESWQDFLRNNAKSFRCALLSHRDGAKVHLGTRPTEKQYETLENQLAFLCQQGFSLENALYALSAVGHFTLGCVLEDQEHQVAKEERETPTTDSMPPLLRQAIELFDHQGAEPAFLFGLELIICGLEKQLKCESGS
row,Sequence,TetR repression strength
1,TCCCAGTAAGTCAGAGAGA,0.066
2,TCCCCCACAGTGGATGAGA,0.294
3,TCCCGTTAAGTGCTAGAGA,0.685
4,TCCCGGTGAGTAAACGAGA,0.0592
5,TCCCGGGCAGTGAAGGAGA,0.251
6,TCCCTGGCAGTTCATGAGA,0.199
7,TCCCTTTCAGTTTCAGAGA,0.206
8,TCCCCTAGAGTCTGAGAGA,0.122
9,TCCCGTCGAGTGAAGGAGA,0.311
10,TCCCGAGCAGTGACAGAGA,0.736
11,TCCCGGTCAGTGAAAGAGA,0.692
12,TCCCGATGAGTTAGAGAGA,0.749
13,TCCCTATAAGTGGCCGAGA,0.719
14,TCCCAGCAAGTCATGGAGA,0.401
15,TCCCATCCAGTCAAGGAGA,0.595
16,TCCCGTGGAGTGCCTGAGA,0.0904
17,TCCCAGTGAGTCCATGAGA,0.163
18,TCCCAAAAAGTTCCGGAGA,0.0327
19,TCCCACTTAGTGACAGAGA,0.396
20,TCCCGGGCAGTCCTCGAGA,0.909
21,TCCCGGGAAGTTGTGGAGA,1.1
22,TCCCGGTAAGTGAGAGAGA,0.502
23,TCCCTGCTAGTGGCAGAGA,0.119

row,Sequence,TetR repression strength
1,TCCCAACCAGTTTTAGAGA,0.399
2,TCCCGGTGAGTATGCGAGA,1.15
3,TCCCGGCTAGTCGTTGAGA,0.89
4,TCCCCTTGAGTCTGAGAGA,0.333
5,TCCCTTCAAGTTTCAGAGA,0.837
6,TCCCTGCGAGTGGTGGAGA,0.112
7,TCCCTCCCAGTGGAAGAGA,0.491
8,TCCCGGTTAGTATGCGAGA,0.19
9,TCCCTTACAGTCCACGAGA,0.808
10,TCCCGGTCAGTGACAGAGA,0.666
11,TCCCCTGCAGTGGGGGAGA,0.225
12,TCCCGAGGAGTGCTCGAGA,0.126
13,TCCCTGATAGTGATCGAGA,0.362
14,TCCCGTAGAGTGCAAGAGA,0.396
15,TCCCGGACAGTGCCAGAGA,0.402
16,TCCCTATCAGTGAGTGAGA,0.79
17,TCCCTATAAGTTGTGGAGA,0.201
18,TCCCGAGTAGTTAAGGAGA,0.21
19,TCCCTATGAGTGCTTGAGA,0.335
20,TCCCCTGCAGTTGGAGAGA,0.159
21,TCCCACTCAGTGCATGAGA,0.218
22,TCCCTACTAGTACGGGAGA,0.394
23,TCCCAGGCAGTCGGTGAGA,0.213

row,Sequence,TetR repression strength
1,TCCCTGCTAGTGATAGAGA,0.638
2,TCCCGGTAAGTGAAAGAGA,0.684
3,TCCCTTTGAGTAGGTGAGA,0.168
4,TCCCCAAAAGTAGATGAGA,0.081
5,TCCCCGACAGTGACTGAGA,0.207
6,TCCCTATCAGTGGAAGAGA,0.722
7,TCCCCCGGAGTTTATGAGA,0.801
8,TCCCCGCCAGTCTAGGAGA,0.681
9,TCCCCTAGAGTCCGCGAGA,0.332
10,TCCCTGCGAGTATTTGAGA,0.391
11,TCCCGACGAGTAAGTGAGA,0.0202
12,TCCCCCTAAGTTATAGAGA,0.525
13,TCCCTATCAGTGGCGGAGA,0.715
14,TCCCTTGGAGTAACAGAGA,0
15,TCCCTCCGAGTAGGCGAGA,0.745
16,TCCCGAGCAGTGGCAGAGA,0.286
17,TCCCCGCAAGTCTAGGAGA,0.739
18,TCCCCATCAGTCCTCGAGA,0.327
19,TCCCCAAGAGTCTTGGAGA,0.193
20,TCCCTTCTAGTATCGGAGA,0.317
21,TCCCGTCTAGTGAAGGAGA,0.315
22,TCCCTTGGAGTATATGAGA,0.119
23,TCCCGGCTAGTAGTTGAGA,0.295

row,Sequence,TetR repression strength
1,TCCCTTTCAGTTTTGGAGA,0.151
2,TCCCTACGAGTACTCGAGA,0.207
3,TCCCACAAAGTGGCGGAGA,0.306
4,TCCCTAACAGTGACAGAGA,0.559
5,TCCCGTGCAGTGCTAGAGA,0.38
6,TCCCTTCCAGTTTCAGAGA,0.819
7,TCCCTAGTAGTGCAAGAGA,0.538
8,TCCCGGGAAGTGGGGGAGA,0.274
9,TCCCAACGAGTCGACGAGA,0.696
10,TCCCCCCTAGTACGTGAGA,0.814
11,TCCCAATCAGTGTAAGAGA,0.74
12,TCCCTACTAGTAGTAGAGA,0.389
13,TCCCATGGAGTTCGGGAGA,0.228
14,TCCCTATTAGTGAGAGAGA,0.631
15,TCCCGTTAAGTGCGAGAGA,0.109
16,TCCCCAGGAGTCGGCGAGA,0.237
17,TCCCGCTAAGTGCTAGAGA,0.36
18,TCCCGCTCAGTTGGGGAGA,0.186
19,TCCCCCCAAGTCGGCGAGA,0.00669
20,TCCCTGTCAGTGATTGAGA,0.592
21,TCCCCCACAGTGAGGGAGA,0.311
22,TCCCGGGAAGTCCGCGAGA,0.144
23,TCCCAGGCAGTGTGTGAGA,0.207

row,Sequence,TetR repression strength
1,TCCCGAGCAGTTGGTGAGA,0.317
2,TCCCGTAGAGTAATGGAGA,0.344
3,TCCCCAGAAGTGATTGAGA,1.1
4,TCCCCTCTAGTAGGTGAGA,0.12
5,TCCCTATCAGTAACTGAGA,0.474
6,TCCCCATCAGTAACGGAGA,0.304
7,TCCCTGCAAGTTTCGGAGA,0.0543
8,TCCCGGCTAGTACGGGAGA,0.244
9,TCCCGTTCAGTATGGGAGA,0.106
10,TCCCAGCGAGTATGAGAGA,0.0754
11,TCCCTTGGAGTAGGGGAGA,0.274
12,TCCCCTTGAGTTGAGGAGA,0.707
13,TCCCGGAAAGTCTCGGAGA,0.107
14,TCCCTTTCAGTTATTGAGA,0.55
15,TCCCGCTCAGTTATAGAGA,0.764
16,TCCCTCGGAGTGTGCGAGA,0.09
17,TCCCGCGTAGTAGGGGAGA,0.425
18,TCCCGGTTAGTCTTGGAGA,0.317
19,TCCCTAGCAGTTGAGGAGA,0.0558
20,TCCCTAGAAGTTTAAGAGA,0.0122
21,TCCCGATCAGTTATAGAGA,0.579
22,TCCCGGCCAGTCAAAGAGA,0.406
23,TCCCGGTCAGTGGTCGAGA,0.633

row,Sequence,TetR repression strength
1,TCCCGGGAAGTAGGCGAGA,0.849
2,TCCCTAACAGTGTTCGAGA,0.305
3,TCCCCCAGAGTTAACGAGA,0.207
4,TCCCAAGTAGTGGGGGAGA,0.133
5,TCCCGAGAAGTCCGAGAGA,0.474
6,TCCCAGTGAGTTGCCGAGA,0.212
7,TCCCACGGAGTCGCGGAGA,0.172
8,TCCCAGGGAGTAGTTGAGA,0.0889
9,TCCCCTAGAGTGCGCGAGA,0.901
10,TCCCAGACAGTCATCGAGA,0.368
11,TCCCTCATAGTATGTGAGA,0.257
12,TCCCATTGAGTTCCGGAGA,0.115
13,TCCCCTAAAGTACAGGAGA,0.0737
14,TCCCTATCAGTCGCCGAGA,0.455
15,TCCCTAGTAGTGTGGGAGA,0.216
16,TCCCTATCAGTAATTGAGA,0.787
17,TCCCAGGGAGTAGGGGAGA,0.204
18,TCCCTCTGAGTGCTCGAGA,0.315
